The results in this text go back to PubChem BioAssay (NCATS).

The nature of assay [1]: Primary qHTS for inhibitors of nuclear receptor binding SET domain protein 2 (NSD2) in an isogenic RCH-ACV NSD2 p.E1099K mutant (9B) (AID 1645876). (qHTS replaces the single test concentration by a dilution series.)
Assay [2] can be described thus: Primary qHTS for inhibitors of nuclear receptor binding SET domain protein 2 (NSD2) in an RCH-ACV wild type WT cells (2C) (AID 1645877).

Inconclusive results are not listed. Values without a mark were called inactive. The source made the active and inactive calls. Calls come from the whole dose curve; as a rule, active = well fitted curve in the direction sought with a large enough effect; inconclusive = small, poorly fitted or top-dose-only effect, or another doubt; inactive = no such curve, though single readings can be large; an effect the other way counts as inactive or inconclusive. *1 amine or outer side, *2 acyl side, *3 side chain or, on linkers, in order; H or OH if unused. Where a SMILES comes first, the peptide text is derived from it. Bridges are numbered along the chain shown (N, C = ends). X6 = O=C(CCC[*:2])[*:1]
% is set by controls: 0 for no effect and ±100 for the full control effect; potency is the fitted concentration of half-maximal effect.
Note: nearly all actives have a fitted effect of over 70% in size.

Regarding `C=C1CC2C3(C)C(O)CC(=O)C(C)(C)C3C(OC(C)=O)C(OC(C)=O)C2(C)C2C(=O)OC(C)(C(=O)OC)C(=O)C12C` (stereo not given), the Potency result in assay [1] and in assay [2] was “inactive” throughout.
For the molecule `C=C1[C@@H]2CC[C@@]3(C)[C@H](c4ccoc4)OC(=O)C[C@]13O[C@H]1CC(=O)C(C)(C)[C@H](CC(=O)OC)[C@]12C`, the Potency result in assay [1] and in assay [2] was “inactive” each time.
Regarding `CC1(C(=O)O)CCCC2(C)C1CCC13CC(CCC21)C1(CO)OC31` (stereo not given), the Potency result in assay [1] and in assay [2] was “inactive” in each case.
Take `CCOc1ccc(-c2ccc(Cn3c(CC(C)(C)C(=O)O)c(SC(C)(C)C)c4cc(OCc5ccc(C)cn5)ccc43)cc2)cn1`: the Potency result in assay [1] and in assay [2] was “inactive” in each case.
For the molecule `CC[C@H](C)[C@@H]1NC(=O)[C@H](Cc2ccc(OC)cc2)NC(=O)CCCSC[C@@H](C(=O)N2CCC[C@H]2C(=O)N[C@@H](CC(C)C)C(=O)NCC(N)=O)NC(=O)[C@H](CC(N)=O)NC(=O)[C@H](CCC(N)=O)NC1=O` (Y(Me)IQNCPLG-NH2; linker N-5 via X6), the Potency result in assay [1] and in assay [2] was “inactive” throughout.
As to `C[C@@]12C[C@]3(O)O[C@H](O1)[C@]1(COC(=O)c4ccccc4)[C@H]3C[C@@]12O[C@@H]1O[C@H](COC(=O)c2ccccc2)[C@@H](O)[C@H](O)[C@H]1O`, the Potency entry in assay [1] and in assay [2] was “inactive” throughout.
`C=C1CCC2(OC1)OC1CC3C4CC=C5CC(O)CC(O[C@@H]6OC[C@@H](O)[C@H](O)[C@H]6O)C5(C)C4CCC3(C)C1(O)C2C` (stereo not given in full): the Potency result in assay [1] and in assay [2] was “inactive” each time.
For `COc1cc(C2Oc3c(OC)cc(CCCO[C@@H]4O[C@H](CO)[C@@H](O)[C@H](O)[C@H]4O)cc3C2CO)ccc1O` (stereo not given in full), the Potency entry in assay [1] and in assay [2] was “inactive” each time.
Consider `C=CC(C)(O)CC/C=C(\C)C(=O)OCC1OC(OC2CCC3(C)C(CCC4(C)C3CC=C3C5CC(C)(C)C(O)CC5(C(=O)O)CCC34C)C2(C)C)C(O)C(OC2OC(CO)C(O)C(OC3OC(CO)C(O)C(OC4OC(COC5OC(CO)C(O)C(O)C5O)C(O)C(O)C4O)C3O)C2O)C1O` (stereo not given), for which the outcome in assay [1] was “inactive [at 9.23 µM]”. In assay [2], the activity change, negative = cell killing is 4.93% [at 9.23 µM].
As to `CC(=O)c1c(O)cc2c(c1C)C(=O)CC(O)C2` (stereo not given), the Potency result in assay [1] and in assay [2] was “inactive” in each case.
On to `CCN(c1cc(C#CCN2CCOCC2)cc(C(=O)NCc2c(C)cc(C)[nH]c2=O)c1C)C1CCC(N(C)CCOC)CC1` (stereo not given), for which the Potency entry in assay [1] and in assay [2] was “inactive” throughout.
In the case of `CC(O)C(O)/C=C/C=C/C(=O)O[C@@H]1C=C2COC(=O)[C@]2(O)[C@@]2(C)CCCC(C)(C)C12` (stereo not given in full), the Potency result in assay [1] and in assay [2] was “inactive” each time.
Consider `C=CC1(C)C=C2C(O)CC3C(C)(C(=O)O)CCCC3(C)C2CC1` (stereo not given), for which the Potency entry in assay [1] and in assay [2] was “inactive” each time.
For `CCOC(=O)c1ccnc(CNCC(=O)N(CC)CCN(C)C)c1`, the Potency result in assay [1] and in assay [2] was “inactive” in each case.
Turning to `CC(C)(O)CNc1nc(Nc2ccnc(C(F)(F)F)c2)nc(-c2cccc(C(F)(F)F)n2)n1`, the Potency in assay [1] and in assay [2] was 20.9 µM (active) each time.
As to `CC1CCC2(NC1)OC1C(=O)C3C4CCC5CC(O[C@@H]6O[C@H](CO)[C@@H](O)[C@H](O)[C@H]6O[C@@H]6O[C@@H](C)[C@H](O)[C@@H](O)[C@H]6O)CCC5(C)C4CCC3(C)C1C2C` (stereo not given in full), the Potency entry in assay [1] and in assay [2] was “inactive” throughout.
As for `CC1(C)C(O)CCC2(C)C1C(O)C=C1COC(=O)C12O` (stereo not given), the Potency result in assay [1] and in assay [2] was “inactive” each time.
Consider `CC1(C)CCCC2(C)C1C(O)C=C(CO)C2(O)C(=O)O` (stereo not given), for which the Potency result in assay [1] and in assay [2] was “inactive” in each case.
`C[C@@H]1O[C@@H](O[C@@H]2[C@@H](O)[C@H](O[C@@H]3[C@@H](O)[C@@H](O)[C@H](O[C@H]4[C@H](OC(=O)[C@]56CCC(C)(C)C[C@H]5C5=CCC7[C@@]8(C)C[C@H](O)[C@H](O[C@@H]9O[C@H](C(=O)O)[C@@H](O)[C@H](O)[C@H]9O)[C@@](C)(CO)C8[C@H](O)C[C@@]7(C)[C@]5(C)CC6)OC[C@H](O)[C@@H]4O)O[C@H]3C)OC[C@H]2O)[C@H](O)[C@H](O)[C@H]1O` (stereo not given in full): in assay [1], the activity change, negative = viability loss was -7.76% [at 9.23 µM]. The activity change, negative = cell killing in assay [2] was -21.5% [at 9.23 µM].
Turning to `C[C@@H]1O[C@@H](O[C@H]2[C@H](O[C@H]3[C@H](O[C@H]4CC[C@@]5(CO)C(CC[C@]6(C)C5CC=C5C7CC(C)(C)C[C@@H](O)[C@]7(C)CC[C@]56C)C4(C)C)O[C@H](C(=O)O)[C@@H](O)[C@@H]3O)OC[C@@H](O)[C@@H]2O)[C@H](O)[C@H](O)[C@H]1O` (stereo not given in full), in assay [1], the activity change, negative = viability loss is -1.45% [at 9.23 µM]. Further, the activity change, negative = cell killing in assay [2] is -8.5% [at 9.23 µM].
For the molecule `O=C(NN1CCCCC1)c1nn(-c2ccc(Cl)cc2Cl)c(-c2ccc(C#Cc3ccc(C(F)(F)F)cc3)s2)c1CNS(=O)(=O)N1CCCC1`, the Potency entry in assay [1] and in assay [2] was “inactive” in each case.
As for `Cc1coc2c1CC1OC1(C)CCC1OC1(C)C2` (stereo not given), the Potency entry in assay [1] and in assay [2] was “inactive” throughout.
As to `O=C(/C=C/c1ccc(O)cc1)O[C@H]1[C@@H]2C=CO[C@@H](O[C@@H]3O[C@H](CO)[C@@H](O)[C@H](O)[C@H]3O)[C@@H]2[C@@]2(CO)O[C@@H]12`, the Potency entry in assay [1] and in assay [2] was “inactive” throughout.
Take `CC/C=C/CC1=C(CCCCCCCC(=O)O)CCC1=O`: the Potency entry in assay [1] and in assay [2] was “inactive” throughout.
Turning to `COc1c(C)c2c(c(O)c1C/C=C(\C)CC/C=C(\C)CCC(=O)O)C(=O)OC2`, the Potency result in assay [1] and in assay [2] was “inactive” in each case.
